2 compounds from PubChem BioAssay AID1846 (The Scripps Research Institute Molecular Screening Center, 2009) can be followed below.

Molecules are shown by their SMILES. The whole screen tested about 2,300 compounds, of which about 1,500 (65%) were called active. The set was probably picked from earlier hits. Only a sample is shown. Values without a mark were called inactive. No stated cut-off is given here; in the data, active means inhibition above about 18%; inactive means the rest.

This experiment has as its target Heat shock protein HSP 90-alpha (Homo sapiens) (UniProt P07900). In words: inhibitors of HSP90 chaperone activity – cell lysate, luminescence, confirmation (AID 1846).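 Further: 0% = vehicle wells and 100% = reference inhibitor wells.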 Particulars: rabbit reticulocyte lysate, luciferase refolding luminescence, 3 h; at 5.9 µM; hits give high values.
What is called inhibition is the relative decrease from the control value, in per cent. With `COc1cccc(-c2nc3ccc(N4CCN(C)CC4)cc3[nH]2)c1`, the inhibition is 69.3% (active).
On to `O=c1c2ccccc2nc(/C=C/c2ccco2)n1-c1ccccc1O`, for which the inhibition was 9.67%.
